Assay results as given in PubChem BioAssay (NCATS).
Values joined by “and” are separate entries in the source; they are usually repeats but may differ in a detail not shown here. Equal values may be shown once. Records with an inconclusive call do not appear. Where a call stands in place of a potency, no number is given. Active and inactive are the calls of the source. Unless noted, calls follow the shape of the dose curve; as a rule, active = well fitted curve in the direction sought with a large enough effect; inconclusive = small, poorly fitted or top-dose-only effect, or another doubt; inactive = no such curve, though single readings can be large; an effect the other way counts as inactive or inconclusive.

Assays:
[1] = Primary qHTS for inhibitors of nuclear receptor binding SET domain protein 2 (NSD2) in an isogenic RCH-ACV NSD2 p.E1099K mutant (9B) (AID 1645876); also: nearly all actives have a fitted effect of over 70% in size
[2] = Primary qHTS for inhibitors of nuclear receptor binding SET domain protein 2 (NSD2) in an RCH-ACV wild type WT cells (2C) (AID 1645877); also: nearly all actives have a fitted effect of over 70% in size
[3] = biological target: Catechol O-methyltransferase (Homo sapiens) (UniProt P21964); test: Confirmatory Screen for Target Class Profiling of Small Molecule Inhibitors of Methyltransferases (AID 1745852; calls by dose curve); details: MTase-Glo luminescence, SAH detection, recombinant enzyme; measured here: COMT max response; stronger effect = lower value
Catechol O-methyltransferase (Homo sapiens), sequence (P21964 whole entry, looked up): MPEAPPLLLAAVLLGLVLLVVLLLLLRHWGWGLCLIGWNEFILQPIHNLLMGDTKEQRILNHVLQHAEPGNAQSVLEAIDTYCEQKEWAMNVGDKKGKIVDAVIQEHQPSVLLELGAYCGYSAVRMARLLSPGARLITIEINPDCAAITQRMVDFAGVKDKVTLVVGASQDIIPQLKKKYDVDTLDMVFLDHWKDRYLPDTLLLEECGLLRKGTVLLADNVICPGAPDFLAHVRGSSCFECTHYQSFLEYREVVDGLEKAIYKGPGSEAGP

[4] = biological target: Guanidinoacetate N-methyltransferase (Homo sapiens) (UniProt Q14353); test: as above; details: activity change, negative = inhibition: at 57.3 µM (top of the series) unless noted
[5] = biological target: Nicotinamide N-methyltransferase (Homo sapiens) (UniProt P40261); test: as above; details: MTase-Glo luminescence, SAH detection, recombinant enzyme; measured here: NNMT max response; stronger effect = lower value
Nicotinamide N-methyltransferase (Homo sapiens), sequence (P40261 whole entry, looked up): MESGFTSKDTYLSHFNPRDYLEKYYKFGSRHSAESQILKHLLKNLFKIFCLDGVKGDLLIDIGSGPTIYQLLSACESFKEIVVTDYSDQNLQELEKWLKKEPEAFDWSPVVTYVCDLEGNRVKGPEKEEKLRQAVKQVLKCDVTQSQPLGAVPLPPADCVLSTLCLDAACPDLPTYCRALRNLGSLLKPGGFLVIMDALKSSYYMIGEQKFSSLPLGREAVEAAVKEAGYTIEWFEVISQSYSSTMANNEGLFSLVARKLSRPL

[6] = biological target: Phenylethanolamine N-methyltransferase (Homo sapiens) (UniProt P11086); test: as above; details: MTase-Glo luminescence, SAH detection, recombinant enzyme; measured here: PNMT max response; stronger effect = lower value
Phenylethanolamine N-methyltransferase (Homo sapiens), sequence (P11086 whole entry, looked up): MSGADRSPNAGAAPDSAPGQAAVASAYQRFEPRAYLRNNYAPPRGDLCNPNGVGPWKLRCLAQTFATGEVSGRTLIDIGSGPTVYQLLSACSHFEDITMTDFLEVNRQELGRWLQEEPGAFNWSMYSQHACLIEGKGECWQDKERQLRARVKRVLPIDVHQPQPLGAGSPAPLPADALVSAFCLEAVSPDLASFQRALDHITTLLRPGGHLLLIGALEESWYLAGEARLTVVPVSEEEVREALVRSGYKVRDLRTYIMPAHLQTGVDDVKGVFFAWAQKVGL
Potency is read from the fitted curve at half-maximal effect.

CCC(C)(O)C(O)C(=O)OCc1ccc(O[C@@H]2O[C@H](CO)[C@@H](O)[C@H](O)[C@H]2O)c(OC)c1 (some centres not stated)
Potency [1]: inactive
Potency [2]: inactive

CC(C)=CCC/C(C)=C/CC/C(C)=C/CC[C@]1(C)CCc2cc(O)cc(C)c2O1
Potency [1]: inactive
Potency [2]: inactive

C[C@]1(O)CC[C@@H]2C(C(=O)O)=CO[C@@H](O[C@@H]3O[C@H](COC(=O)c4ccc(O)cc4)[C@@H](O)[C@H](O)[C@H]3O)[C@@H]21
Potency [1]: inactive
Potency [2]: inactive

CC12CCC3c4ccc(O)cc4CCC3C1CCC2OC1OC(C(=O)O)C(O)C(O)C1O (configuration not stated)
Potency [1]: inactive
Potency [2]: inactive

CCC[C@@H]1C[C@@H](C(=O)N[C@H](C(C)Cl)[C@H]2O[C@H](SC)[C@H](O)[C@@H](O)[C@H]2O)N(C)C1 (some centres not stated)
Potency [1]: inactive
Potency [2]: inactive

C[C@@H]1C(=O)O[C@H]2CC34[C@H]5C[C@@H](C(C)(C)C)C36[C@@H](OC(=O)[C@@H]6O)O[C@@]4(C(=O)O5)[C@]21O (some centres not stated)
Potency [1]: inactive
Potency [2]: inactive

NS(=O)(=O)NCCNc1nonc1C(=Nc1ccc(F)c(Br)c1)NO
Potency [1]: inactive
Potency [2]: inactive

C[C@H]1[C@H](C)CC[C@]2(C(=O)O)CC[C@]3(C(=O)O)C(=CCC4[C@@]5(C)CC[C@H](O[C@@H]6O[C@H](C)[C@@H](O)[C@H](O)[C@H]6O)C(C)(C)C5CC[C@]43C)[C@H]12 (some centres not stated)
Potency [1]: inactive
Potency [2]: inactive

C=C1C(=O)OC2CC(C)=C(C(C)CCCO[C@@H]3O[C@H](CO)[C@@H](O)[C@H](O)[C@H]3O)C(O)C12 (some centres not stated)
Potency [1]: inactive
Potency [2]: inactive

CC1(CO)CC[C@]2(C(=O)O[C@@H]3O[C@H](CO)[C@@H](O)[C@H](O)[C@H]3O)CC[C@]3(C)C(=CCC4[C@@]5(C)C[C@H](O)[C@H](O[C@@H]6OC[C@@H](O)[C@H](O)[C@H]6O)[C@@](C)(CO)C5CC[C@]43C)C2C1 (some centres not stated)
activity change, negative = viability loss [1]: 1.64% [at 9.23 µM] (inactive)
outcome [2]: inactive [at 9.23 µM]
activity [3]: -56.9%
activity change, negative = inhibition [4]: 0.83% [at 19.1 µM]
activity [5]: 2.23%
activity [6]: 2.01%

CC1CCC2(C(=O)OC3OC(CO)C(O)C(O)C3O)CCC3(C(=O)O)C(=CCC4C5(C)CCC(OC6OC(C)C(O)C(O)C6O)C(C)(C)C5CCC43C)C2C1C (configuration not stated)
Potency [1]: inactive
Potency [2]: inactive

COc1ccc2c(c1)O[C@H](O[C@@H]1O[C@H](CO)[C@@H](O)[C@H](O)[C@H]1O)C(=O)N2
Potency [1]: inactive
Potency [2]: inactive

CC(CCC1C(C(=O)O)=CC(=O)CC1(C)C)O[C@@H]1O[C@H](CO)[C@@H](O)[C@H](O)[C@H]1O (some centres not stated)
Potency [1]: inactive
Potency [2]: inactive
activity [3]: -82.7%
activity change, negative = inhibition [4]: -6.33%
activity [5]: -5.15%
activity [6]: -4.16%

CC1=CC(=O)CC(C)(C)C1CCC(C)OC1OC(COC(=O)c2cc(O)c(O)c(O)c2)C(O)C(O)C1O (configuration not stated)
Potency [1]: inactive
Potency [2]: inactive
activity [3]: -58.9%
activity change, negative = inhibition [4]: 0% [at 29.8 µM]
activity [5]: 2.37%
activity [6]: 0%

CC1(C)O[C@@]2(C)CC[C@@H]1C[C@@H]2OC1OC(CO)C(O)C(O)C1O (some centres not stated)
Potency [1]: inactive
Potency [2]: inactive
activity [3]: -67.5%
activity change, negative = inhibition [4]: 2.82%
activity [5]: 4.92%
activity [6]: 0.858%

CCCCC(=O)OCC(=O)[C@]1(O)Cc2c(O)c3c(c(O)c2[C@@H](O[C@H]2C[C@H](NC(=O)C(F)(F)F)[C@H](O)[C@H](C)O2)C1)C(=O)c1c(OC)cccc1C3=O
Potency [1]: 263 nM (active)
Potency [2]: 166 nM (active)

CC1(C)CC[C@]2(C(=O)O[C@@H]3O[C@H](CO)[C@@H](O)[C@H](O)[C@H]3O)CC[C@]3(C)C(=CCC4[C@@]5(C)C[C@@H](O)[C@H](O)C(CO)(CO)C5CC[C@]43C)C2[C@@H]1O (some centres not stated)
Potency [1]: inactive
Potency [2]: inactive
activity [3]: -77.5%
activity change, negative = inhibition [4]: 0% [at 19.1 µM]
activity [5]: 0%
activity [6]: 4.05%

COC(=O)C1=CO[C@@H](O[C@@H]2O[C@H](COC(=O)/C=C/c3cc(OC)c(O)c(OC)c3)[C@@H](O)[C@H](O)[C@H]2O)[C@@H]2C(CO)=CC[C@H]12
Potency [1]: inactive
Potency [2]: inactive
activity [3]: -58.2%
activity change, negative = inhibition [4]: -6.4% [at 19.1 µM]
activity [5]: -2.91%
activity [6]: -3.37%

CC1=C(C)C(=O)OC(C(C)C2C(O)CC3C4C5OC5C5(O)CC(OC6OC(CO)C(O)C(O)C6O)CC(O)C5(C)C4CCC32C)C1 (configuration not stated)
Potency [1]: inactive
Potency [2]: inactive

C=C1C(O[C@@H]2O[C@H](CO)[C@@H](O)[C@H](O)[C@@H]2O)CC2C(C)(C)C(O)CCC2(C)C1CC/C(C)=C\CO (some centres not stated)
Potency [1]: inactive
Potency [2]: inactive
activity [3]: -63.2%
activity change, negative = inhibition [4]: 0% [at 29.8 µM]
activity [5]: 3.48%
activity [6]: 0.548%

CN1C(=O)N[C@@H](Cc2c[nH]c3c(Cl)cccc23)C1=O
Potency [1]: inactive
Potency [2]: inactive

Cc1cc(O)c(C(C)C)cc1O[C@@H]1O[C@H](CO)[C@@H](O)[C@H](O)[C@H]1O
Potency [1]: inactive
Potency [2]: inactive

COC(=O)C[C@@H]1C(C(=O)O)=CO[C@@H](O[C@@H]2O[C@H](CO)[C@@H](O)[C@H](O)[C@H]2O)/C1=C\COC(=O)/C=C\c1ccccc1
Potency [1]: inactive
Potency [2]: inactive

C=C(C)[C@H]1C[C@@H](O)C(=C)CC[C@@H](O)C(=C)[C@@H](O)C1
Potency [1]: inactive
Potency [2]: inactive
activity [3]: -67%
activity change, negative = inhibition [4]: 0%
activity [5]: 4.34%
activity [6]: 4.62%

COc1ccc(/C=C/C(=O)O[C@@H]2[C@@H](OC(C)=O)[C@@H](OC(C)=O)[C@H](O[C@H]3[C@@H]4C=CO[C@@H](O[C@@H]5O[C@H](CO)[C@@H](O)[C@H](O)[C@H]5O)[C@@H]4[C@@]4(CO)O[C@@H]34)O[C@H]2C)cc1O
Potency [1]: inactive
Potency [2]: inactive
activity [3]: -68.6%
activity change, negative = inhibition [4]: -5.06% [at 19.1 µM]
activity [5]: -11.7%
activity [6]: -9.65%

CC1(C)CC[C@]2(C(=O)O[C@@H]3O[C@H](CO)[C@@H](O)[C@H](O)[C@H]3O)CC[C@]3(C)C(=CCC4[C@@]5(C)C[C@@H](O)[C@H](O)[C@@](C)(CO)C5CC[C@]43C)C2C1 (some centres not stated)
Potency [1]: inactive
Potency [2]: inactive
activity [3]: -71.4%
activity change, negative = inhibition [4]: -8.61% [at 19.1 µM]
activity [5]: -8.27%
activity [6]: -4.38%

C[C@@H]1O[C@@H](OC[C@H]2O[C@@H](OCCc3ccccc3)[C@H](O)[C@@H](O)[C@@H]2O)[C@H](O)[C@H](O)[C@H]1O
Potency [1]: inactive
Potency [2]: inactive

CCC[C@@H]1C[C@@H](C(=O)N[C@@H]([C@H]2O[C@H](SC)[C@H](OP(=O)(O)O)[C@@H](O)[C@H]2O)[C@H](C)Cl)N(C)C1
Potency [1]: inactive
Potency [2]: inactive

O=C(O)CCc1cccc(O[C@@H]2O[C@H](CO)[C@@H](O)[C@H](O)[C@H]2O)c1O
Potency [1]: inactive
Potency [2]: inactive
activity [3]: -71.6%
activity change, negative = inhibition [4]: 0.429%
activity [5]: 0.392%
activity [6]: -5.98%

C/C=C(/C)C(=O)O[C@H]1C=C(C)C[C@H](OC(=O)c2ccc(O)cc2)C2[C@](O)(C(C)C)CC[C@@]21C (some centres not stated)
Potency [1]: inactive
Potency [2]: inactive

COc1cc(/C=C/C(=O)O[C@H]2[C@H](OC(=O)/C=C/c3cc(OC)c(O)c(OC)c3)O[C@H](CO[C@@H]3O[C@H](CO)[C@@H](O)[C@H](O)[C@H]3O)[C@@H](O)[C@@H]2O)ccc1O
Potency [1]: inactive
Potency [2]: inactive
activity [3]: -52.5%
activity change, negative = inhibition [4]: 0.645% [at 19.1 µM]
activity [5]: -4.49%
activity [6]: -4.24%

CC1(C)O[C@@H]2C[C@H]3[C@@H]4CCC5=CC(=O)C=C[C@]5(C)[C@H]4[C@@H](O)C[C@]3(C)[C@]2(C(=O)CO)O1
Potency [1]: inactive
Potency [2]: 46.8 nM (active)

CC(C)(O)C1CCC2(C)C3C(O)C4C(C13)C42CO (configuration not stated)
Potency [1]: inactive
Potency [2]: inactive

CCc1nc(C(N)=O)c(Nc2ccc(N3CCC(N4CCN(C)CC4)CC3)c(OC)c2)nc1NC1CCOCC1
Potency [1]: 1.13 µM (active) and 2.63 µM (active)
Potency [2]: 1.13 µM (active) and 2.63 µM (active)
activity [3]: -34.5%
Potency [4]: 26600 nM (active)
activity [5]: -16.4%
activity [6]: -59.8%

CC(C)CC(=O)O[C@@H]1OC=C(CO[C@@H]2O[C@H](CO[C@@H]3O[C@H](CO)[C@@H](O)[C@H](O)[C@H]3O)[C@@H](O)[C@H](O)[C@H]2O)[C@H]2C[C@H](O)[C@@H](CO)[C@@H]12
Potency [1]: inactive
Potency [2]: inactive

C/C=C(\C)C(=O)O[C@H]1[C@@H](O[C@]2(COC(=O)CC(C)C)O[C@H](COC(=O)C(C)C)[C@@H](OC(C)=O)[C@@H]2O)O[C@H](COC(C)=O)[C@@H](O)[C@@H]1O
Potency [1]: inactive
Potency [2]: inactive
activity [3]: -75.6%
activity change, negative = inhibition [4]: 0% [at 19.1 µM]
activity [5]: 2.56%
activity [6]: -1.49%

C=C1C(OC(C)=O)C(=O)C2C(C)(C)C(OC(C)=O)CCC2(C)C1CC(OC(C)=O)/C(C)=C/COC(C)=O (configuration not stated)
Potency [1]: inactive
Potency [2]: inactive

C=CC(C)(C)C12CC3C(=O)NC(Cc4cnc[nH]4)C(=O)N3C1Nc1ccccc12 (configuration not stated)
Potency [1]: inactive
Potency [2]: inactive

COc1ccc(C(OC2OC(CO)C(O)C(O)C2O)C(C)O)cc1 (configuration not stated)
Potency [1]: inactive
Potency [2]: inactive

CC1CC(=O)C2=C(O1)OC1(C)CCC3C(C)(C)C=CC(=O)C3(C)C1C2 (configuration not stated)
Potency [1]: inactive
Potency [2]: inactive
activity [3]: -45.9%
activity change, negative = inhibition [4]: -4.08%
activity [5]: -84.9%
activity [6]: -3%

CC1CC(O)C2(C)C(C(=O)O)=CCCC2C1(C)CCc1ccoc1 (configuration not stated)
Potency [1]: inactive
Potency [2]: inactive
activity [3]: -89.3%
activity change, negative = inhibition [4]: 2.37%
activity [5]: 2.05%
activity [6]: 2.03%

C[C@@]12C[C@]3(O)O[C@H](O1)[C@]1(COC(=O)c4ccccc4)[C@H]3C[C@@]12O[C@@H]1O[C@H](COC(=O)c2ccccc2)[C@@H](O)[C@H](O)[C@H]1O
Potency [1]: inactive
Potency [2]: inactive

COc1cc2c(cc1O)CCN[C@]21CS[C@@H]2c3c(OC(C)=O)c(C)c4c(c3[C@H](COC1=O)N1[C@@H]2[C@H]2c3c(cc(C)c(OC)c3O)C[C@@H]([C@@H]1O)N2C)OCO4
Potency [1]: 1.7 nM (active)
Potency [2]: 1.4 nM (active)

C=C[C@](C)(CC/C=C(\C)C(=O)O)O[C@@H]1OC[C@H](O)[C@H](O)[C@H]1O
Potency [1]: inactive
Potency [2]: inactive
activity [3]: -82.9%
activity change, negative = inhibition [4]: -1.98%
activity [5]: -0.767%
activity [6]: 0.753%

COc1cc(C2Oc3c(OC)cc(/C=C/C(=O)OC[C@H]4O[C@@H](OC(C)(C)C(=O)O)[C@H](O)[C@@H](O)[C@@H]4O)cc3C2CO)ccc1O (some centres not stated)
Potency [1]: inactive
Potency [2]: inactive
activity [3]: -69.3%
activity change, negative = inhibition [4]: -2.88% [at 19.1 µM]
activity [5]: -0.56%
activity [6]: -7.93%
